# HTT-AS act – Primary qHTS for Identification of Small Molecule Activators of Huntingtin-Antisense Promoter Activity. Potency, µM (highest dose often 57.5 µM), inactives show top-dose activity change, positive = activation, actives largely listed as activators. 48,000 tested, 0.24% active. AID 1508624, 2021. HEK293 HTT-AS promoter firefly luciferase reporter, 24 h; response scale: percent change from vehicle, -100% = no light; further: nearly all actives have a fitted effect of over 55% in size
#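 Firefly luciferase signal from promoter-reporter HEK293 cells was scaled between vehicle (0%) and zero RLU (-100%). Compounds were tested at final concentrations of up to 57.5 uM over 24 h at 37 degrees C. PTC124 at 50 uM final served as control inhibitor.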
# HTT promoter inh – Primary qHTS for Identification of Small Molecule Inhibitors of Huntingtin Promoter Activity | HEK293 HTT promoter firefly luciferase reporter, 24 h | Potency, µM (titrated, usually from 57.5 µM), for the others: top-dose activity change, negative = inhibition, usual class: inhibitors | 48,000 tested, 0.93% active | AID 1508623, 2021; further: nearly all actives have a fitted effect of over 50% in size
#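 Firefly luciferase readout (Dual-Glo, 10 min RT) after 24 h, 37 °C compound exposure (final up to 57.5 uM) of HEK293 reporter cells cultured 24 h beforehand; PTC124 at 50 uM final as control inhibitor; activity scaled vehicle 0%, zero RLU -100%.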
# GALC G270D up – A Novel Cell-Based Assay to Identify Small Molecules for B -Galactocerebrosidase | P54803 | 145M-Twi-hGALC-G270D cells (Twitcher mouse brain line with human GALC G270D), HMU-beta-Gal fluorescence, 48 h | Potency, µM (doses to about 57.5 µM), actives largely listed as activators | 45,000 tested, 0.1% active | AID 1159614, 2016; further: 0% is about no effect; nearly all actives have a fitted effect of over 65% in size
#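 Fluorogenic HMU-b-Gal hydrolysis (0.1 mM final, pH 5.2 citrate-phosphate with 1 mg/mL sodium taurocholate; carbonate stop buffer) measures mutant GALC activity after compound treatment of live 145M-Twi Twitcher brain cells stably carrying human GALC-G270D, with wild-type GALC line alongside; activation sought.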
# NTMT1 inh – Primary qHTS for Inhibitors of N-terminal methyltransferase 1 (NTMT1): MTaseGlo Assay. N-terminal Xaa-Pro-Lys N-methyltransferase 1 (Homo sapiens), Q9BV86. NTMT1 MTase-Glo SAH luminescence, purified enzyme. AID 1645870, 2021. Potency, µM (highest dose often 114 µM), inactives show at the top dose activity change, negative = inhibition, actives largely listed as inhibitors. 59,000 tested, 2.5% active;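 further: plate controls were DMSO vehicle for no effect and no enzyme for full effect; nearly all actives have a fitted effect of over 65% in size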
# Target sequence (Q9BV86 whole entry, looked up): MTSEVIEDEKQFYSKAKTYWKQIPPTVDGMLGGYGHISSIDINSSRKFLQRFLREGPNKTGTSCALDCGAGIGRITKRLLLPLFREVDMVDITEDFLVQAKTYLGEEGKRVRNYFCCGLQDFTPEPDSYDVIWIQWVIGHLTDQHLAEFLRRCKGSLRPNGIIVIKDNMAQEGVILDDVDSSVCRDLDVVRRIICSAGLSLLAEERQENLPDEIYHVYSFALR
# * = called active by the depositor; i = inactive; ? = inconclusive; . = not tested or not shown; ! = not active in a repeat; [ ] = another dose, or the depositor's remark. An excerpt weighted towards active compounds, which were near 2.7% of everything screened. The call rests on the fitted dose curve; in most records, active means well fitted curve in the direction sought with a large enough effect; inconclusive means small, poorly fitted or top-dose-only effect, or another doubt; inactive means no such curve, though single readings can be large; an effect the other way counts as inactive or inconclusive. Potency means the concentration at half of the fitted maximal effect.
SMILES,HTT-AS act,HTT promoter inh,GALC G270D up,NTMT1 inh
O=[S+]([O-])(Nc1ccccc1)c1ccc(NCc2cccc(C(F)(F)F)c2Cl)cc1,.,.,.,6%[57.5 µM]
Nc1ncnc2c1C(=O)N(c1ccc(C3CCC(CC(=O)O)CC3)cc1)CCO2 (stereo unspecified),.,.,.,2%
O=C(NCCn1cc(SCc2cccc(F)c2)c2ccccc21)c1cccc(C(F)(F)F)c1,-49%,?,i,-7%
Cc1ccc(NC(=O)Cn2c(=O)c3cc(Cl)ccc3n3nncc23)cc1,-9%,-11%,i,5%
COc1ccc(Cl)c(Nc2ncnc3cc(OCC4CCN(C)CC4)c(OC)cc23)c1,.,.,.,28µM*
Cn1c(-c2ccc(S(=O)(=O)N3CCCC3)cc2)csc1=Nc1ccc(Cl)c(Cl)c1,-74%,5µM*,i,?
NC(=O)c1cccc2[nH]c(-c3ccc(C4CCCN4)cc3F)nc12 (stereo unspecified),.,.,.,-3%[57.5 µM]
CCn1c(=O)sc2cc(NS(=O)(=O)c3ccc(F)c(C)c3)ccc21,-52%,14µM*,i,20%
Cc1cccn2c(=O)c3cc(C(=O)NCc4ccccc4)c(=N)n(CCOCCO)c3nc12,-13%,-2%,10µM*,1%
CCCn1c(=N)c(C(=O)NC2CCCC2)cc2c(=O)n3cccc(C)c3nc21,-12%,-7%,i,-16%
O=C(COc1ccccc1Cl)Nc1nc2c(s1)CCCC2,24%,26%,i,-2%
COc1cccc(/C=C/c2nc(C#N)c(N(C)Cc3ccccc3)o2)c1,-16%,-13%,25µM*,16%
CCOc1ccc(Nc2c(S(=O)(=O)c3ccc(Cl)cc3)cnc3ccc(OCC)cc23)cc1,-19%,?,i,-5%
OCC(CO)(CO)NCC(O)Cn1c2ccc(Cl)cc2c2cc(Cl)ccc21 (stereo unspecified),.,.,.,22µM*
O=C(Nc1ccc(Cl)c(Cl)c1)Nc1nnc(-c2cccnc2)s1,.,.,.,22µM*
COc1cc2ncnc(Nc3ccc(F)c(Cl)c3)c2cc1NC(=O)C=CCN1CCCCC1,-21%,-1%,.,-28%[57.5 µM]
O=C(O)c1cc(-c2c(-c3ccccc3)nn3ccccc23)n[nH]c1=O,.,.,.,-6%[57.5 µM]
c1ccc(-c2cc3ncc4c(n3n2)-c2ccccc2OC4)cc1,1.6µM*,67%,i,?
COc1ccc(-c2cn3nc(SCC(=O)Nc4ccccc4F)ccc3n2)cc1,-92%,4µM*,i,-17%
COc1ccc(-c2nc3ccccc3s2)cc1NC(C)=O,1.4µM*,63%,i,-12%
Cc1ccccc1S(=O)(=O)N1CCc2cc(-c3nc(NC(=O)Cc4ccc5c(c4)OCO5)sc3C)ccc21,.,.,.,27%
COc1cccc(CNC(=O)C2CCN(C(=O)c3cnn(-c4ccccc4)c3-n3cccc3)CC2)c1,-41%,?,i,?
CCCCCC(=O)N1CCC[C@H]1C(=O)N[C@@H](Cc1ccc(O)cc1)C(=O)OC,.,.,.,-4%[57.5 µM]
O=C(Nc1ccc(N2CCN(c3ccc(F)cc3)CC2)c(C(=O)O)c1)c1cccs1,18%,-5%,i,89µM*
CC[C@@]1(O)C(=O)OCc2c1cc1n(c2=O)Cc2c-1nc1ccccc1c2CCNC(C)C,.,.,.,13%[12.6 µM]
SMILES,HTT-AS act,HTT promoter inh,GALC G270D up,NTMT1 inh
COc1ccc(OCC(O)Cn2c(NCCO)nc3c2c(=O)n(C)c(=O)n3C)cc1 (stereo unspecified),-67%,14µM*,i,2%
Cc1[nH]cnc1C1CCN(c2nc3cccc4c3n2CCC4=O)CC1,.,.,.,3%[57.5 µM]
CCOC(=O)C1CCN(C(=O)CNC(=O)Nc2ccccc2Cl)CC1,.,.,.,1%[57.5 µM]
CC1(C)O[C@]23C[C@H]1C[C@H](OC(=O)c1ccoc1)[C@]2(C)[C@@H](OC(=O)c1ccoc1)CCC3(C)O (stereo partly specified),.,.,.,-12%[29.8 µM]
COC(=O)[C@]1(C)CCC[C@@]2(C)C(=O)CC[C@H]3C(=O)C=C(CC[C@@H]21)C3O (stereo partly specified),.,.,.,2%[29.8 µM]
Cc1nn(-c2ccccc2)c2c1N(CCCC(=O)NCc1ccc(OC(C)C)cc1)C(=O)CS2,-43%,14µM*,i,-5%
COc1ccc(/C=C/c2nc(C#N)c(N3CCCCC3)o2)cc1OC,-12%,-18%,28µM*,?
C#Cc1cccc(Nc2ncnc3cc(OCCOC)c(OCCO)cc23)c1,-36%,?,.,35µM*
Cc1c(OCC(F)(F)F)ccnc1CS(=O)c1nc2ccccc2[nH]1 (stereo unspecified),?,15%,i,45µM*!
CCCC(CCC)C(=O)Nc1ccn([C@@H]2O[C@H](CO)[C@@H](O)C2(F)F)c(=O)n1,.,.,.,-1%[57.5 µM]
CN(C)C/C=C/C(=O)Nc1cc2c(Nc3ccc(F)c(Cl)c3)ncnc2cc1O[C@H]1CCOC1,.,.,.,3.2µM*
FC(F)(F)c1ccccc1-c1nc(NCc2cccc(Cl)c2)c2ccccc2n1,.,.,.,-8%
Cc1ccccc1-c1nc(CS(=O)(=O)CC(=O)NCc2cccc(Cl)c2)c(C)o1,-13%,-3%,i,89µM*
NS(=O)(=O)Oc1ccc2c3c(c(=O)oc2c1)CCCCC3,.,.,.,28µM*
CN1CCN(c2nn3c(=O)c4ccccc4nc3s2)CC1,.,.,.,-19%
CC(C)(C)OC(=O)N1CCN(c2ccc(NCc3nnc(-c4ccc(C#N)cc4)o3)cc2)CC1,.,.,.,15%
COc1ccc(CNC(=O)C2CCCN(c3nnc(C)c4c(C)n(-c5ccc(C)cc5)nc34)C2)cc1 (stereo unspecified),-18%,1%,i,79µM*
CCOc1ccc(COc2ccc(-c3nc4ccccc4[nH]3)cc2)cc1,.,.,.,-10%[57.5 µM]
O=C(Cn1nc(-c2ccc(C(F)(F)F)cc2)ccc1=O)NCCc1ccccc1,.,.,.,14%
COc1ccccc1OCc1nc(-c2cccc(C)c2)no1,10µM*,69%,i,8%
CCOC(=O)N1CCN(C(=O)c2ccc3c(c2)N(Cc2cc(C)ccc2C)C(=O)c2ccccc2S3=O)CC1 (stereo unspecified),-43%,?,i,89µM*
Cc1oc2ncnc(N3CCOCC3)c2c1C(=O)Nc1ccc(Br)cc1F,-19%,-12%,i,89µM*
O=c1cc(-c2ccccc2)oc2cc(O)cc(O)c12,24µM*,43%,.,4%

# Screens as filed in PubChem BioAssay.
